Drawing on ChEMBL document CHEMBL2218924, “A broad activity screen in support of a chemogenomic map for kinase signalling research and drug discovery” (Biochem J, 2013), this text covers residual activity for seven compounds.

The residual activity is the signal under treatment as a percentage of the control signal.

Assay [1] addresses Calcium/calmodulin-dependent protein kinase type 1 (Homo sapiens) (UniProt Q14012). Particulars: at 1 µM.
Assay [2] shares this target. The note with it: at 10 µM.
Assay [3] has as its target Calcium/calmodulin-dependent protein kinase type II subunit beta (Homo sapiens) (UniProt Q13554). Particulars: at 1 µM.
For assay [4] the target is unchanged. Particulars: at 10 µM.
In assay [5] the target is Calcium/calmodulin-dependent protein kinase type II subunit gamma (Homo sapiens) (UniProt Q13555). Particulars: at 1 µM.
The target is the same in assay [6]. Particulars: at 10 µM.
Assay [7] concerns the target Calcium/calmodulin-dependent protein kinase type II subunit delta (Homo sapiens) (UniProt Q13557). The note with it: at 1 µM.
Assay [8] shares this target. The note with it: at 10 µM.
For assay [9], the target named is T1, Calcium/calmodulin-dependent protein kinase type IV (Homo sapiens) (UniProt Q16566).
T1 sequence (whole entry): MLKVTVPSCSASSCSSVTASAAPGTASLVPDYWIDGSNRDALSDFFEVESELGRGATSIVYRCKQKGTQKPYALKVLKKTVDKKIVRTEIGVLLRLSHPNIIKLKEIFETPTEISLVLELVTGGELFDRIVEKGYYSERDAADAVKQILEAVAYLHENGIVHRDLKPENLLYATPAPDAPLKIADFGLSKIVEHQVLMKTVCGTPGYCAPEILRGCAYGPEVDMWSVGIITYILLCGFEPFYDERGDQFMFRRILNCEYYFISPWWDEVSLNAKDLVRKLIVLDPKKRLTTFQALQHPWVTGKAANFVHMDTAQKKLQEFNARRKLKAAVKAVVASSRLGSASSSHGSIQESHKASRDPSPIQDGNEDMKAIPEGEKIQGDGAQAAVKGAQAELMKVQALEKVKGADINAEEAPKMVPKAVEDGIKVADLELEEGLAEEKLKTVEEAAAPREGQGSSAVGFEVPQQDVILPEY
Particulars: at 10 µM.

For assay [10], the target named is Death-associated protein kinase 1 (Homo sapiens) (UniProt P53355). Particulars: at 10 µM.
For assay [11], the target named is Death-associated protein kinase 2 (Homo sapiens) (UniProt Q9UIK4). Particulars: at 1 µM.
For assay [12] the target is unchanged. Particulars: at 10 µM.
Assay [13] concerns the target T2, Serine/threonine-protein kinase DCLK2 (Homo sapiens) (UniProt Q8N568).
T2 sequence (whole entry): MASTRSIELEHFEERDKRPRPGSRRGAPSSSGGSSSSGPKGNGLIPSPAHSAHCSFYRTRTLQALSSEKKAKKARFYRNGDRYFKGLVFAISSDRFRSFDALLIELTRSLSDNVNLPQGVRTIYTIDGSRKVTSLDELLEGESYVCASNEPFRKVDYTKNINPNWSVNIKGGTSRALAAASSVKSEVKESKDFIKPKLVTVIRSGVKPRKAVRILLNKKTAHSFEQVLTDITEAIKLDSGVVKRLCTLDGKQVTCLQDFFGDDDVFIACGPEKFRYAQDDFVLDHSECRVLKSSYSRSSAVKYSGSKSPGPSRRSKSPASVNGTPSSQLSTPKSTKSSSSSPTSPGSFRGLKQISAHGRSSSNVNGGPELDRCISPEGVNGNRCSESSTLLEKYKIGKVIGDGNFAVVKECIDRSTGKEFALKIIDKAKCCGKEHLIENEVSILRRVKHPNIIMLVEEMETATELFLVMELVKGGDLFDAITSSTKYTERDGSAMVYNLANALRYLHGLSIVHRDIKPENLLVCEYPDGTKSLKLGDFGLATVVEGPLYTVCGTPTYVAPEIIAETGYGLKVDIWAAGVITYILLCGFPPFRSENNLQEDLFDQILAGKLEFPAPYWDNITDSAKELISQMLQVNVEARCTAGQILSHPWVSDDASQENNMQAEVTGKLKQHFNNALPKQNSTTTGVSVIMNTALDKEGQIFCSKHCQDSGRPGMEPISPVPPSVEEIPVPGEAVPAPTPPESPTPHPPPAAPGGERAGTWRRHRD
The note with it: at 10 µM.

Assay [14] deals with T3, Myotonin-protein kinase (Homo sapiens) (UniProt Q09013).
T3 sequence (whole entry): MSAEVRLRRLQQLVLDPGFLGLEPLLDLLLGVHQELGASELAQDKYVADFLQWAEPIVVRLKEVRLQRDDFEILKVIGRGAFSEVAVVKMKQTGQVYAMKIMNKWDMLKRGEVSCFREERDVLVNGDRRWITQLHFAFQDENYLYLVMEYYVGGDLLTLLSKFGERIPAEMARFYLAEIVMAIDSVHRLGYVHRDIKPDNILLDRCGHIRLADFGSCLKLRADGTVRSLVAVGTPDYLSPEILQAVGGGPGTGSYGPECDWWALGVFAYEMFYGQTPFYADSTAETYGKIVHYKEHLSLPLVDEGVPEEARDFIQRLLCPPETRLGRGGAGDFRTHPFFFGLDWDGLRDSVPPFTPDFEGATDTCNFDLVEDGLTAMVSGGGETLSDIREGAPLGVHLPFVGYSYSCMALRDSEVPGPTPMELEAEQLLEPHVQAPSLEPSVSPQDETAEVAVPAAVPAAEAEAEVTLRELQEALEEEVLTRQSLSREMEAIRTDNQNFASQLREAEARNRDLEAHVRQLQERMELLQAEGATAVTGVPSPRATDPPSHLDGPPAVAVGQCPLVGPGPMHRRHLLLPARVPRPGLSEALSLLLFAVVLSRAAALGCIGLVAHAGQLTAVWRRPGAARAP
The note with it: at 1 µM.

For assay [15], the target named is T3, Myotonin-protein kinase (Homo sapiens). The note with it: at 10 µM.
Assay [16] deals with T4, Serine/threonine-protein kinase 17A (Homo sapiens) (UniProt Q9UEE5).
T4 sequence (whole entry): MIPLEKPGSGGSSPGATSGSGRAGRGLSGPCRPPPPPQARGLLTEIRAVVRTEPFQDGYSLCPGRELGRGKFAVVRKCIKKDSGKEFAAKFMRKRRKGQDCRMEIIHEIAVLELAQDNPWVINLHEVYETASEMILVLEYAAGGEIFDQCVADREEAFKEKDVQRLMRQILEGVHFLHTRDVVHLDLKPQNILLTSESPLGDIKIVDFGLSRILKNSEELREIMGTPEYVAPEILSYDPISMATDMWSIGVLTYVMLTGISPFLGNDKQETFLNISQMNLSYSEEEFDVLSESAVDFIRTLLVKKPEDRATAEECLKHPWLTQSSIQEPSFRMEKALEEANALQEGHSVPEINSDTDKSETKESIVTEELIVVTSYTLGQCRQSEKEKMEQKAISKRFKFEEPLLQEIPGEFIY
The note with it: at 1 µM.

Assay [17] addresses T1, Calcium/calmodulin-dependent protein kinase type IV (Homo sapiens). Particulars: at 1 µM.
Assay [18] has as its target T2, Serine/threonine-protein kinase DCLK2 (Homo sapiens). Particulars: at 1 µM.
The target of assay [19] is T5, Discoidin domain-containing receptor 2 (Homo sapiens) (UniProt Q16832).
T5 sequence (whole entry): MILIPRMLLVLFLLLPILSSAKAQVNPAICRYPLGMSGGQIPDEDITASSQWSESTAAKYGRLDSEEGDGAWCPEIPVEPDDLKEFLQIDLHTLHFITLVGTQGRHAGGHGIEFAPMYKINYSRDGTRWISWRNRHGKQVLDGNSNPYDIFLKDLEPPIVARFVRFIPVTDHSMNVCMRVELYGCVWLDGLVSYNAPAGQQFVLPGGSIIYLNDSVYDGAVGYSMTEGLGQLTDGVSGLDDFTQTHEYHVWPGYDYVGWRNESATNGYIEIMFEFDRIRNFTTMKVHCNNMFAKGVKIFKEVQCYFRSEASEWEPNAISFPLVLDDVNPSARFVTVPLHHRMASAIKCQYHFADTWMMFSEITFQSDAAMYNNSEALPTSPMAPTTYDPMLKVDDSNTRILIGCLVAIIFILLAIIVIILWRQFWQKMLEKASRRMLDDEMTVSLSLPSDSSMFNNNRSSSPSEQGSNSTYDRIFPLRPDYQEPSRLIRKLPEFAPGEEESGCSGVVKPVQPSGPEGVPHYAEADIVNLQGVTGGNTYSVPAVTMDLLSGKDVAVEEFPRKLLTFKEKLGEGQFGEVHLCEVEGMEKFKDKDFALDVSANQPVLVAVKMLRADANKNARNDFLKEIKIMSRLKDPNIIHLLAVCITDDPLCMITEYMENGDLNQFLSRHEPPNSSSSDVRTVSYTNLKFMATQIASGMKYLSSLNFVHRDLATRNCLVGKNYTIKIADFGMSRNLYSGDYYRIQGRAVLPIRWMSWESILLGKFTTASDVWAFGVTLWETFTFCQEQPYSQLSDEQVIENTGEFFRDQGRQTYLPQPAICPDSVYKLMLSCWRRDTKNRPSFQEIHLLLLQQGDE
The note with it: at 1 µM.

For assay [20], the target named is T5, Discoidin domain-containing receptor 2 (Homo sapiens). The note with it: at 10 µM.

The structures appear in SMILES notation.

Chain of Calcium/calmodulin-dependent protein kinase type II subunit beta (Homo sapiens) (Q13554 whole entry): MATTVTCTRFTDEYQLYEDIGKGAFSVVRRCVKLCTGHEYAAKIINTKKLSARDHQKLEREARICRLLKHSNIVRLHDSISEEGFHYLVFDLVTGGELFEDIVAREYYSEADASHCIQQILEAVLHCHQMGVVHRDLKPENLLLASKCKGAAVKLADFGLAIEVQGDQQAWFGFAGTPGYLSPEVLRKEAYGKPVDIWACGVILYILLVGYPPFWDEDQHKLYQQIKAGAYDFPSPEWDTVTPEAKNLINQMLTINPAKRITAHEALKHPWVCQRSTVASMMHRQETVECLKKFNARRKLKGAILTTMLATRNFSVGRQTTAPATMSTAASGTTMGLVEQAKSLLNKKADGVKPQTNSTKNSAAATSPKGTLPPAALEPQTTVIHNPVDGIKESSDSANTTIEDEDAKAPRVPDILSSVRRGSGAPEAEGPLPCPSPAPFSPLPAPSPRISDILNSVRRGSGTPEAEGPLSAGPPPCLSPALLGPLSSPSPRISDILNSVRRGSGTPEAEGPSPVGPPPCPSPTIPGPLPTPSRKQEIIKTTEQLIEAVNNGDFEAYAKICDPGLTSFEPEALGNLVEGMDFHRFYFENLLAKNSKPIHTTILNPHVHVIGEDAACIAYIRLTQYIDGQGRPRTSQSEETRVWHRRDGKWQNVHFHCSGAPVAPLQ
Chain of Calcium/calmodulin-dependent protein kinase type II subunit gamma (Homo sapiens) (Q13555 whole entry): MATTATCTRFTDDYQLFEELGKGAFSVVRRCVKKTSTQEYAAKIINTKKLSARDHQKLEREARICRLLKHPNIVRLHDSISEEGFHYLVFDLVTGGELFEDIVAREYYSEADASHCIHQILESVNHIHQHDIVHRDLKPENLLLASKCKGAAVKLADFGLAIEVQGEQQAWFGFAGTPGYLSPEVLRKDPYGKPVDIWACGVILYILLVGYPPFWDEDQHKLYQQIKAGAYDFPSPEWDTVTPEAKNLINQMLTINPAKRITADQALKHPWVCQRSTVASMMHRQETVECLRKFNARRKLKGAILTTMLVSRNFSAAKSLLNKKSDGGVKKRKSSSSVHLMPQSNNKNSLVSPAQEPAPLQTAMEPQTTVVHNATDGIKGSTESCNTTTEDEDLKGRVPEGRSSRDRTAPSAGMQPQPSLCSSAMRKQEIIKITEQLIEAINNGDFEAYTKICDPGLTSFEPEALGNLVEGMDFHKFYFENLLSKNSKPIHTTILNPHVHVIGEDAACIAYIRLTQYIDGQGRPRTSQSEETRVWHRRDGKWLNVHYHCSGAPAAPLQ
Chain of Calcium/calmodulin-dependent protein kinase type II subunit delta (Homo sapiens) (Q13557 whole entry): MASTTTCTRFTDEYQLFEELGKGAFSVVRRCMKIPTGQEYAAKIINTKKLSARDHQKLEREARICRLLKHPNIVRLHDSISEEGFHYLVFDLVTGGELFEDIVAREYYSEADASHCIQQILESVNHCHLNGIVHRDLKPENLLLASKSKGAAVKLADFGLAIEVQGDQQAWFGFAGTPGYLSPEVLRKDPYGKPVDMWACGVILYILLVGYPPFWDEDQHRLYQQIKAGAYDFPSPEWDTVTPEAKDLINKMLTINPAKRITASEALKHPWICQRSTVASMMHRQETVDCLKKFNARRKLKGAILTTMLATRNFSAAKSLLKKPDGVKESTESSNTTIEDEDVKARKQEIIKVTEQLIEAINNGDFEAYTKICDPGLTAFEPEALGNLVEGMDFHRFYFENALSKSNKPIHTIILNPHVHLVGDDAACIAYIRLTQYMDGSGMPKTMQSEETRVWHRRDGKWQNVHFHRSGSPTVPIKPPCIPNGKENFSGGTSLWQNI
Chain of Death-associated protein kinase 1 (Homo sapiens) (P53355 whole entry, looked up): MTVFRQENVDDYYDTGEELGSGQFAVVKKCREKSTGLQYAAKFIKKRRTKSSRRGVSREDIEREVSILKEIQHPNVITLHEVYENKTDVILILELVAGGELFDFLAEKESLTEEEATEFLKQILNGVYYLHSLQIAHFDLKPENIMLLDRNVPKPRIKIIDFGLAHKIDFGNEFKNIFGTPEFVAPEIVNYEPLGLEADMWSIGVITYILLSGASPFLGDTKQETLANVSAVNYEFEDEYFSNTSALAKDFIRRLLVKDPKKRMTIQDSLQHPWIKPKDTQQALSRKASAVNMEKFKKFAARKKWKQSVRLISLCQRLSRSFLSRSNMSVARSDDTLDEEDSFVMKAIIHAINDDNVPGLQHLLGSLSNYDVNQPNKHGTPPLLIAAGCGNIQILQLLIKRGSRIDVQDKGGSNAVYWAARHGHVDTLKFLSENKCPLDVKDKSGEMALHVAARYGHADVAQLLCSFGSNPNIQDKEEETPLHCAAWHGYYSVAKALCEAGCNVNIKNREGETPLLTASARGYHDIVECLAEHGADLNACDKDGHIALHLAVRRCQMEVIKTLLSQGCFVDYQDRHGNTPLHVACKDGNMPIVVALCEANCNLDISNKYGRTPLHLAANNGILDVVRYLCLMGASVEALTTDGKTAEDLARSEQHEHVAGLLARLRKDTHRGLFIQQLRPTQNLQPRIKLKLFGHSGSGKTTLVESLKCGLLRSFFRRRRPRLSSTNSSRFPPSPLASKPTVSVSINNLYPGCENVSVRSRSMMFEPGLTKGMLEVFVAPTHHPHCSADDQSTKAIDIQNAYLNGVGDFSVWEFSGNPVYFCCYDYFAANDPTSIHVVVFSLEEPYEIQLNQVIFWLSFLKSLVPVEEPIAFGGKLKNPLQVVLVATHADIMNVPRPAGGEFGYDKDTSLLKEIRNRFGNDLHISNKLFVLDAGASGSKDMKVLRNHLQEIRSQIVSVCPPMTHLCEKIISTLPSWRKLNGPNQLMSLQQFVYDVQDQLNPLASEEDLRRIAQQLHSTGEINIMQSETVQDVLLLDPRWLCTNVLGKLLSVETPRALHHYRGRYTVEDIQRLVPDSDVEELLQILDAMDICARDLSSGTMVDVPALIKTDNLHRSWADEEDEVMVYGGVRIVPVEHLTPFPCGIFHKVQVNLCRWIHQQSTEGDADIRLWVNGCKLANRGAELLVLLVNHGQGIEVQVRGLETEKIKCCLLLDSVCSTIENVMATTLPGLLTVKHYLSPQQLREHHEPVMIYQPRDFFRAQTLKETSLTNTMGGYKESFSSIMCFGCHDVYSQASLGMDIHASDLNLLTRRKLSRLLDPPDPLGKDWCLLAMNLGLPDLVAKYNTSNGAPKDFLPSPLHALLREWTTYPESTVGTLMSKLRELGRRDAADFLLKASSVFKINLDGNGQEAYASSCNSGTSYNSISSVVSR
Chain of Calcium/calmodulin-dependent protein kinase type 1 (Homo sapiens) (Q14012 whole entry, looked up): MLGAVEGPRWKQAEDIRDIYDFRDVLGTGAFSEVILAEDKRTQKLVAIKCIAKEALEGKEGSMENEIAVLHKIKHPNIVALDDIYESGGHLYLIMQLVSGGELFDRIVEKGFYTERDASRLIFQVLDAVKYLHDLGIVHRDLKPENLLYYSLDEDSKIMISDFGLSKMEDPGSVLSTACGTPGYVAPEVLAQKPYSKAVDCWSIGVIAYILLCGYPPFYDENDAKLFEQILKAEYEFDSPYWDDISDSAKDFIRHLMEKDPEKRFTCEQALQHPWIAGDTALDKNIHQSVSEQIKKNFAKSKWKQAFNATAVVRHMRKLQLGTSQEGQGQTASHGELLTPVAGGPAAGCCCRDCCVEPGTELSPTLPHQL
Chain of Death-associated protein kinase 2 (Homo sapiens) (Q9UIK4 whole entry, looked up): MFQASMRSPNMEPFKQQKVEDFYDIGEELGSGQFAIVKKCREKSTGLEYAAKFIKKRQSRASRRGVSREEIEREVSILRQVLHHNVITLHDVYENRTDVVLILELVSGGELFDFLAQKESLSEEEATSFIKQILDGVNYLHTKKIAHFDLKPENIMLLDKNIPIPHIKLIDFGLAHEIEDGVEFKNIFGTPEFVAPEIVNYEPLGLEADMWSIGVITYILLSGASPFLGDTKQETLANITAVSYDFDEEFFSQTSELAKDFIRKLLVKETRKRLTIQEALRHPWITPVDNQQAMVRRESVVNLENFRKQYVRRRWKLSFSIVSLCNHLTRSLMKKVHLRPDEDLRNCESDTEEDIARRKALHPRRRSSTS

Regarding `O=c1cc(N2CCNCC2)oc2c(-c3ccccc3)cccc12`, the residual activity turned out to be 105% in assay [1]; 80% in [2]; 91% in [3]; 84% in assay [4]; 104% in assay [5]; 88% in assay [6]. Further, the residual activity amounted to 101% in assay [7]; 77% in [8]; 87% in [9]; 82% in assay [10]; 98% in [11]; 102% in assay [12]. Moreover, the residual activity in [13] came out at 70%; in assay [14], 134%; in assay [15] it was 141%; in assay [16], 69%.
Turning to `Cn1sc(=O)n(Cc2ccccc2)c1=O`, the residual activity in assay [1] worked out at 75%; in assay [2] it was 67%; in [3] it was 92%; in assay [4], 83%; in [7], 98%; in assay [8], 90%. For the same compound, the residual activity in [17] is 73%; in assay [9], 51%; in [10], 80%; in [11], 97%; in assay [12], 99%; in assay [18], 100%. Further, the residual activity in assay [13] was determined as 90%; in [19], 78%; in [20] it was 90%; in [15], 81%.
In the case of `c1ccc(-c2cnc(Nc3ccc(OCCN4CCCC4)cc3)s2)cc1`, the residual activity in assay [1] was 101%; in [2], 41%; in [3] it was 48%; in assay [4], 7%; in assay [5] it was 19%; in assay [6] it was -1%. In addition, the residual activity amounted to 22% in assay [7]; 4% in assay [8]; 108% in [18]; 54% in assay [13]; 100% in assay [19]; 48% in assay [20]. Moreover, in assay [16], the residual activity came out at 31%.
Regarding `CCN(CC)CCNC(=O)c1c(C)[nH]c(/C=C2\C(=O)Nc3ccc(Cl)cc32)c1C`, the residual activity in [1] was 51%; in [2], -2%; in assay [3], 8%; in assay [4] it was 1%; in assay [5], 3%; in assay [6], 0%. The residual activity in [7] was determined as 3%; in assay [8], 1%; in [10] it was 31%; in assay [11] it was 63%; in assay [12], 16%; in [18] it was 68%. For the same compound, the residual activity in assay [13] came out at 24%; in [20] it was 44%; in assay [14] it was 52%; in [15], 68%; in [16], 3%.
Regarding `Nc1ncnc2c1cnn2-c1ccccc1`, the residual activity in assay [1] is 99%; in [2] it was 69%; in [4], 35%; in [5], 91%; in [6], 51%; in assay [7], 98%. Further, the residual activity in assay [8] is 63%; in assay [17] it was 125%; in [9], 92%; in assay [10] it was 86%; in assay [11] it was 95%; in assay [18], 71%. In assay [13], the residual activity turned out to be 69%.
Consider `O=C1NC(=O)C(c2cn(CCCn3ccnc3)c3ccccc23)=C1Nc1ccccc1`, for which the residual activity was determined as 106% in assay [1]; 53% in [2]; 77% in assay [3]; 45% in assay [4]; 77% in [7]; 23% in [8]. Besides, the residual activity was 106% in [17]; 74% in assay [9]; 100% in assay [18]; 79% in assay [13]; 120% in [14]; 124% in assay [15].
As for `O=C(c1ccccc1)c1ccc(N2CCOCC2)cc1O`, the residual activity in [1] is 95%; in assay [2], 98%; in [4], 71%; in [6], 78%; in assay [7], 100%; in [8], 76%. The residual activity in [17] was found to be 111%; in [10] it was 100%; in [11], 89%; in [18], 64%; in assay [13] it was 93%; in assay [19], 111%. Moreover, the residual activity in [20] was 93%; in assay [14], 138%.
